Screening results (PubChem)
Only a selection was taken, and hits are over-represented in it overall.
ALR inh: inhibitors of human sulfhydryl oxidase ALR | purified ALR, DTT oxidation, H2O2 HRP-luminol luminescence | inhibition, % (no concentration beside the values) | 3.8% of 290,000 active;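 active = mean replicate inhibition above about 79%, with every replicate also reaching it, limit read from the data; inconclusive = only one of the two criteria met; inactive = mean below limit and not every replicate reaching it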
PglD DTNB: inhibitors of Campylobacter jejuni PglD acetyltransferase | 0.098% of 360,000 active | purified PglD enzyme, DTNB colorimetric CoA detection | inhibition, % at 12.5 µM; in the data active = inhibition above about 16%, passing the limit was not always enough; inconclusive = no clear call, values can overlap the other calls
ARNT TACC3 PPI: ARNT/TACC3 interaction disruption. AlphaScreen His-ARNT PAS-B/GST-TACC3 binding, luminescence; TACC3 fragment carries E629A point mutation. inhibition, % at 9.99 µM. 0.66% of 390,000 active;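 active = mean inhibition of replicates at least 50% and at least half of replicates each reaching 50%; inconclusive = half or more replicates reach 50% but mean below 50%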
ERp5 block: ERp5 (human) disulfide isomerase inhibition; Q15084; ERp5 insulin aggregation, absorbance 650 nm, 90 min; inhibition, % at 9.99 µM; 0.05% of 350,000 active; AID 651711;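 active = mean replicate inhibition above about 25%, with every replicate also reaching it, limit read from the data, passing the limit was not always enough; inconclusive = only one of those two criteria met; inactive = neither criterion met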
PDI turbidity: inhibitors of human protein disulfide isomerase; P07237; PDI insulin aggregation turbidity, A650, 90 min; inhibition, % at 10 µM; 0.052% of 350,000 active; AID 588391;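 active = mean inhibition across replicates of 30% or more, whatever share of single replicates reach that level; inconclusive = mean inhibition below 30% while every single replicate reaches 30%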
NRP1-CendR mod: alters CendR peptide binding to human NRP-1 | AID 602438 | FAM-RPARPAR peptide binding to NRP-1, fluorescence polarization | 0.85% of 360,000 active | O14786 | inhibition, % at 25 µM;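 active = inhibition or corrected inhibition above about 18%, plus a signal ratio from 0.5 to 1.5, limit read from the data, passing the limit was not always enough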
Target sequence (O14786 whole entry, looked up): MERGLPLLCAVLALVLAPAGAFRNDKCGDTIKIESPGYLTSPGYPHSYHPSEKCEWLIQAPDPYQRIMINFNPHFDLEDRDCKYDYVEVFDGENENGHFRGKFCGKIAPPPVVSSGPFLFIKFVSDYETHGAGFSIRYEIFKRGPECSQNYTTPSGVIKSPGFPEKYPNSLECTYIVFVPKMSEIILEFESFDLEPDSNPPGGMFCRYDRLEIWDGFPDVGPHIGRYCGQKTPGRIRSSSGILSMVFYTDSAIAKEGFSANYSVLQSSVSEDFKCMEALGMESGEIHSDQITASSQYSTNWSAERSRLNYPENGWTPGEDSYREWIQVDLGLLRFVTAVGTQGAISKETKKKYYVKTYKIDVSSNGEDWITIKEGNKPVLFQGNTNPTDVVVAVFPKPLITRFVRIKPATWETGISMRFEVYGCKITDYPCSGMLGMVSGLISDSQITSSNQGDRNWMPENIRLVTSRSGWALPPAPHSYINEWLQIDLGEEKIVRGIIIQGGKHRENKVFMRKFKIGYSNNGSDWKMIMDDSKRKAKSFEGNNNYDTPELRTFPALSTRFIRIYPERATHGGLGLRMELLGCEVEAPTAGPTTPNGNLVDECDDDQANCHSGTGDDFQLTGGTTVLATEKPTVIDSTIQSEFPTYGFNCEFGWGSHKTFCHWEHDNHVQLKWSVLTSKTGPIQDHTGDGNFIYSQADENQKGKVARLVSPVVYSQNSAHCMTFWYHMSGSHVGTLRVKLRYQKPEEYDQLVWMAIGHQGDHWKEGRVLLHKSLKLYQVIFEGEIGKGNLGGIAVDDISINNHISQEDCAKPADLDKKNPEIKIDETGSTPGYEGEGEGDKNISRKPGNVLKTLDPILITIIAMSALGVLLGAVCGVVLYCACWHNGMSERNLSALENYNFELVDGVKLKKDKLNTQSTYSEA
Hits are given with their value; i = inactive; ? = inconclusive; nt = no result given; ! = a repeat was not active.

SMILES	ALR inh	PglD DTNB	ARNT TACC3 PPI	ERp5 block	PDI turbidity	NRP1-CendR mod
O=C(Nc1ccc(C(F)(F)F)cc1)N[C@H]1C=C[C@H](CC(=O)N2CCCCC2)O[C@H]1CO	nt	i	i	i	nt	nt
O=C(c1ccco1)N1CCN(/C(=N/S(=O)(=O)c2cccs2)c2ccccc2Cl)CC1	i	i	i	nt	i	27.3
CCOc1ccc(C(=O)NNC2CC(=O)N(Cc3ccc(Cl)cc3)C2=O)cc1OC (centres undefined)	97	nt	i	i	i	i
N#Cc1c(=O)c2nc(NCCCO)ncc2n2c(=O)c3ccccc3[nH]c12	i	nt	i	i	i	i
COc1ccc(-c2noc(CN(C)S(=O)(=O)c3ccccc3)n2)cc1OC	97	i	nt	nt	i	i
Cc1nnsc1SCCNC(=O)c1c(F)cccc1F	i	nt	i	nt	i	i
CC=Cc1ccc2n(c1=O)C[C@@H]1[C@@H](CO)[C@H](C(=O)N(C)C)[C@H]2N1CC1CCOCC1 (mixture of isomers)	nt	i	i	i	nt	nt
COc1ccc(OC)c(S(=O)(=O)Nc2ccccc2C)c1	i	i	i	i	i	i
CC(C)NC(=O)N(C)C[C@H]1OCCCC[C@@H](C)Oc2ccc(NC(=O)CCCN(C)C)cc2C(=O)N([C@@H](C)CO)C[C@H]1C	nt	i	i	i	nt	nt
O=C(O)CNC(=O)c1cccc(C(F)(F)F)c1	i	nt	nt	i	i	i
CC(C)(C)c1ccc(C(=O)NC(=S)NNC(=O)COc2ccccc2)cc1	98.8	i	i	i	i	i
C=C(C)C(=O)OC1(C(F)(F)F)Oc2cc(C)ccc2NC1=O (centres undefined)	98	i	i	nt	i	i
CC(=O)NS(=O)(=O)c1ccc(N=c2ssc3c2-c2cc(C)c(C)cc2NC3(C)C)cc1	99	i	i	i	i	i
CCN(CC)C(=O)CC(c1ccc2c(c1)OCO2)c1c(OC)cc(OC)c2ccc(=O)oc12 (centres undefined)	i	i	i	i	i	i
CC(C(=O)NC1C=CS(=O)(=O)C1)N1C(=O)/C(=C\c2ccccc2)SC1=S (centres undefined)	99	i	i	i	i	i
COc1ccc(NC(=O)CSc2nnc(-c3ccncc3)o2)c(OC)c1	i	i	i	i	i	i
COc1cc(C(=O)N/N=C(\C)c2ccc(NC(=O)Cc3ccccc3)cc2)ccc1O	95.5	i	i	i	i	i
COc1ccc(N2CCN(C(=O)CCC(=O)NNc3nc4ccccc4c4nc(C)nn34)CC2)cc1	98.6	nt	i	i	i	i
O=C(/C=C/c1ccc[nH]1)c1ccc(F)cc1	i	nt	i	i	i	i
Cc1cccc(C)c1Nc1c(-c2ccsc2)nc2ncccn12	98	i	i	nt	i	i
COCC#Cc1cnc2c(c1)C(=O)N([C@H](C)CO)C[C@@H](C)[C@@H](CN(C)C(=O)c1ccc3c(c1)OCO3)O2	nt	i	i	i	nt	nt
C[C@@H]1CN([C@H](C)CO)C(=O)c2cc(C#CC3CC3)cnc2O[C@@H]1CN(C)C(=O)Nc1ccc(F)cc1	nt	nt	nt	i	nt	nt
Cc1ccc(C(=O)/C=C\C(=O)c2ccc(C)cc2)cc1	98	nt	i	i	i	i
Cc1cc(C(=O)CN2C(=O)NC3(CCCc4ccccc43)C2=O)c(C)n1Cc1ccccc1 (centres undefined)	i	nt	i	nt	i	i
C[C@@H]1CN([C@H](C)CO)C(=O)c2cc(NS(=O)(=O)c3ccc(Cl)cc3)ccc2O[C@@H](C)CCCCO[C@@H]1CN(C)S(C)(=O)=O	nt	i	i	i	nt	nt
SMILES	ALR inh	PglD DTNB	ARNT TACC3 PPI	ERp5 block	PDI turbidity	NRP1-CendR mod
Cc1cc(NC(=O)CSc2nc(Cc3ccc(O)cc3)c(C)[nH]2)no1	i	i	i	i	i	i
CC(NC(=O)c1ccco1)C(c1cccs1)N1CCN(c2ccccc2F)CC1 (centres undefined)	i	i	i	i	i	i
COc1ccc(NC(=O)N(C)C[C@H]2Oc3ccc(NC(=O)c4ccncc4)cc3CC(=O)N([C@H](C)CO)C[C@H]2C)cc1	nt	i	i	i	nt	nt
CO[C@@H]1CN(C)C(=O)c2ccc(NS(=O)(=O)c3cn(C)cn3)cc2OC[C@H](C)N(Cc2cccc(F)c2)C[C@@H]1C	nt	i	i	i	nt	nt
COCCn1c(-c2ccccc2)cnc1N	nt	nt	51	nt	i	i
C#CCOCCOCCOCCNc1nc(N2CCN(C(=O)CCCCCCCCCCNC(=O)[C@H](CCCCN)n3cc(C[C@@H](C)CC)nn3)CC2)nc(N2CCN(C(=O)CCCCCCCCCCNC(=O)[C@H](CCCN=C(N)N)n3cc(C[C@@H](C)CC)nn3)CC2)n1	i	i	i	nt	i	39.6
COc1cc(C(=O)ON=C2C=C(C)C(=O)C(C)=C2)cc(OC)c1OC	i	nt	i	i	i	i
CCOc1c2ccc(C(=O)NCc3ccc4c(c3)OCO4)cc2nn1CCOC	i	i	i	i	i	18.0
COC(=O)CCCC1=CC2=C(c3ccccc3)C(=O)C(C)(OC(=O)C3CCCC3)C(=O)C2=CN1C1CCCCC1 (centres undefined)	i	i	i	i	i	i
O=C(NC1CCN(Cc2ccccc2)CC1)c1cccc(OC(F)F)c1	i	i	i	i	i	i
Cc1ccc(S(=O)(=O)N[C@H]2C=C[C@H](CC(=O)NCc3ccc(Cl)c(Cl)c3)O[C@H]2CO)cc1	nt	i	nt	i	nt	nt
COCc1cccc(-c2csc(C(C)(O)c3ccccc3)n2)c1 (centres undefined)	nt	i	nt	i	i	41
C[C@@H]1CN([C@@H](C)CO)C(=O)c2cc(NC(=O)C3CC3)ccc2O[C@H]1CN(C)C(=O)NC1CCCCC1	nt	i	i	i	nt	nt
Cc1ccc(S(=O)(=O)N(C)C[C@H]2Oc3ccc(NC(=O)Nc4ccc5c(c4)OCO5)cc3C(=O)N([C@H](C)CO)C[C@H]2C)cc1	nt	i	i	i	nt	nt
c1ccc(-c2cncnc2)nc1	i	i	i	i	i	i
O=C(CSc1c2c(nc3ccccc13)CCCC2)NCc1ccco1	98.5	nt	i	i	i	i
COc1ccccc1CNC(=O)CSC1=NCCS1	99	i	i	i	i	i
Cc1c(C(=O)/C=C/N(C)C)nnn1-c1ccc(Cl)c(Cl)c1	i	nt	i	i	i	i
COc1ccc(NC(=O)O[C@@H](c2ccc(OC)c(O)c2)[C@H](CCO)OC)cc1	nt	i	nt	i	nt	nt
Nc1cc(C(F)(F)F)ccc1C(=O)O	96.8	i	i	i	i	i
COc1ccc(CNS(=O)(=O)c2ccc(OC)cc2)cc1	i	i	i	nt	i	i
CSc1nc(SCC(=O)NC(c2ccccc2)c2ccccc2)c2c3c(sc2n1)CN(C)CC3	93	i	i	nt	i	i
COCC(=O)Nc1ccc2c(c1)C(=O)N(C)C[C@H](OC)[C@H](C)CN(C(C)=O)[C@H](C)CO2	nt	i	i	i	nt	nt
CCNC(=O)C[C@@H]1CC[C@@H]2[C@H](COC[C@@H](O)CN2C(=O)C2CCCC2)O1	nt	i	i	i	nt	nt
C[C@H]1CCCCO[C@H](CN(C)S(=O)(=O)c2ccccc2)[C@@H](C)CN([C@@H](C)CO)C(=O)c2cc(N(C)C)ccc2O1	nt	i	i	i	nt	nt
SMILES	ALR inh	PglD DTNB	ARNT TACC3 PPI	ERp5 block	PDI turbidity	NRP1-CendR mod
Cc1ccccc1Nc1nc2nonc2nc1N1CCOCC1	i	i	i	i	i	i
Nc1nc(-c2ccc(Oc3ccccc3)cc2)cs1	99.2	i	i	i	i	i
O=C(CSC1=NCCS1)Nc1cccc2ccccc12	98	i	i	nt	i	i
COc1ccc(N2CCN(C(=O)CCC(=O)N3Cc4ccccc4Oc4ncccc43)CC2)cc1	90	i	i	i	i	i
CCOc1c(C)cc(-c2ncccc2O)cc1C	92!	i	i	nt	i	i
CCCN1CNc2c(c(=O)[nH]c(=S)n2CCc2ccccc2)C1	91	nt	i	i	i	i
